The values below come from PubChem BioAssay.

Active and inactive are the calls of the source.

The nature of the test: E. coli growth modulation, two-sided OD650, primary screen, E. coli filamentation project, strain DRC41, 24 h (AID 1093).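 Further: MC1000 strain lacking acrAB efflux and sulA so SOS filamentation is blocked; test concentration not given here.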 The note with it: OD650, 24 h, higher = more signal, called active from +8 up or from −8 down.
Regarding `COc1c(C)cc(-c2cc3c(c(-c4ccccc4)n2)[Si](C(C)C)(C(C)C)OC3)cc1C`, the z-score is 0.346 (inactive).
Take `O=C(CCCCCCC(=O)Nc1ccccc1)N/N=C/c1ccccc1`: the z-score is 0.195 (inactive).
On to `CCOC(=O)C[C@H]1[C@H](OC(=O)Cc2ccc3c(c2)OCO3)[C@@H](NC(=O)C2CCCCC2)c2cc(OCCCO)ccc2N1C(=O)c1ccc2ccccc2n1`, for which the z-score is 0.848 (inactive).
Regarding `O=C(NC1CC1)[C@@H]1c2ccccc2C(=O)N(Cc2ccccc2)[C@H]1c1ccc(CO)cc1`, the z-score was 0.958 (inactive).
As for `NC(N)=NCc1cn(CCc2c[nH]c3ccccc23)nn1`, the z-score is -0.979 (inactive).
For `COCCCNC(=O)[C@@]1(Sc2ccc(C)cc2)CC(=O)N(Cc2cc(C(F)(F)F)cc(C(F)(F)F)c2)[C@@H]1c1ccc(CO)cc1`, the z-score was -0.296 (inactive).
Turning to `O=C1O[C@@H](c2ccccc2)[C@@H](c2ccccc2)N2[C@@H](c3ccc(O)cc3)[C@]3(C(=O)Nc4ccc(C#CC5=CCCCC5)cc43)[C@@H](C(=O)N3CCN(c4ncccn4)CC3)[C@H]12`, the z-score was 1.62 (inactive).
Turning to `COCCOC(=O)N1C(=O)[C@@]2(c3cc(C#CC4=CCCCC4)ccc31)[C@H](c1ccccc1OCCO)N1[C@H](c3ccccc3)[C@H](c3ccccc3)OC(=O)[C@H]1[C@@H]2C(=O)N1CCc2cc(OC)c(OC)cc2C1`, the z-score is -0.0749 (inactive).
Under `CC[C@H]1C2=C3C(CC[C@H]4C(OCc5ccc(F)cc5C(F)(F)F)OC[C@](C)([C@@H]34)N(C(=O)OC(C)(C)C)C2)C2COC(=O)OCC21` (stereo partly specified) stands -1.81 (inactive).
Then `CO[C@H]1O[C@H](CO)[C@@H](OC(=O)Nc2ccccc2-c2ccccc2)[C@H](OC(=O)Nc2ccc3c(c2)OCO3)[C@@H]1OC(=O)Nc1ccc2c(c1)OCO2`, with 0.0976 (inactive); and `COCCCNC(=O)[C@@]1(Sc2ccc(C)cc2)CC(=O)N(C2Cc3ccccc3C2)[C@@H]1c1ccc(CO)cc1I`, with -0.421 (inactive).
`Cc1ccc(S[C@]2(C(=O)NCc3ccccc3)CC(=O)N(C(C)C)[C@@H]2c2ccc(CO)cc2I)cc1`: the z-score was 0.349 (inactive).
Regarding `CC(C)C(O)C1C=CC2C(=O)N(C)C(=O)C2N1N(c1ccccc1)c1ccccc1` (stereo unspecified), the z-score was -0.573 (inactive).
Then `O=C1OCC=C[C@H]2OC34C=CCN(Cn5nnc6ccccc65)C(=O)[C@H]3N(CCCCCCO)C(=O)[C@@H]4[C@@H]12` (stereo partly specified), with -0.218 (inactive).
With `COC(=O)[C@@]1(Cc2ccccc2)[C@H]2c3cc(C(=O)N4CCCC4)n(Cc4cc(F)cc5c4OCOC5)c3C[C@H]2CN1C(=O)c1ccccc1`, the z-score was -0.542 (inactive).
Under `O=C(O)[C@H](Cc1ccccc1)n1cc(-c2ccccn2)nn1` stands -0.631 (inactive); under `CN(C)CCCNC(=O)[C@@]1(c2ccc([N+](=O)[O-])cc2)CC(=O)N(CC23CC4CC(CC(C4)C2)C3)[C@@H]1c1ccc(CO)cc1`, -0.279 (inactive).
Then `CCOC(=O)C[C@H]1[C@H](OC(=O)c2ccc(-c3ccccc3)cc2)[C@@H](NC(=O)c2ccc3ccccc3n2)c2cc(OCCCO)ccc2N1C(=O)c1ccccc1`, with -0.81 (inactive); and `CCOC(=O)C1=CC[C@@H](c2ccccc2)N(S(=O)(=O)c2ccc(C)cc2)C1`, with -0.855 (inactive).
Take `CCOC(=O)[C@H]1C/C=C/C[C@H](C(=O)OCC)C(=O)O[C@H]2[C@@H](OC)O[C@H](CO)[C@@H](OC(=O)Nc3ccc(OC)cc3)[C@@H]2OC1=O`: the z-score is 1.3 (inactive).
Turning to `COC(=O)[C@H](Cc1ccccc1)N1CC(/C=C/C2CC2)=C[C@@H]1[C@@H](O)Cc1ccccc1`, the z-score was 0.559 (inactive).
For `Cc1ccc(F)cc1S(=O)(=O)N[C@@H]1CCN(Cc2ccc(Oc3ccccc3)cc2)C1`, the z-score was -14.1 (active).
For the compound `COCCOC(=O)N1C(=O)[C@@]2(c3cc(C#Cc4ccc(OC)cc4)ccc31)[C@H](C(=O)NC[C@H](O)c1ccccc1)[C@H]1C(=O)O[C@H](c3ccccc3)[C@H](c3ccccc3)N1[C@@H]2c1ccc(O)cc1`, the z-score was 0.394 (inactive).
For `CN(C)CCCNC(=O)[C@@H]1c2ccccc2C(=O)N(CC23CC4CC(CC(C4)C2)C3)[C@H]1c1ccc(CO)cc1`, the z-score is 0.583 (inactive).
Consider `CCOC(=O)[C@@H]1[C@@H]2C(=O)N(CC)C(=O)[C@@H]2C[C@@H]1Sc1ccccc1`, for which the z-score was 0.0399 (inactive).
With `CC(C)C(=C=CC[C@@H](O)c1ccccc1OCCO)C[C@@H](O)COCc1ccccc1`, the z-score was 1.44 (inactive).
